Measurements taken from PMC5540273 (PLoS ONE, 2017).

What was measured:
Settings in all cases: concentration: 1 μM, replicates: in singlicate; n = 1
WNK4 = system: WNK4
YANK1 = system: T1, YANK1
T1 construct: gene STK32A

YANK2 = system: T2, YANK2
T2 construct: gene STK32B

YANK3 = system: T3, YANK3
T3 construct: gene STK32C

YES = system: T4, YES
T4 construct: gene YES1

YSK1 = system: T5, YSK1
T5 construct: gene STK25

YSK4 = system: T6, YSK4
T6 construct: gene MAP3K19

ZAK = system: ZAK
ZAP70 = system: ZAP70
p38-alpha = system: T7, p38-alpha
T7 construct: gene MAPK14
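Also: KINOMEscan kinase panel screen.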

Row | SMILES | %Inh (WNK4) | %Inh (YANK1) | %Inh (YANK2) | %Inh (YANK3) | %Inh (YES) | %Inh (YSK1) | %Inh (YSK4) | %Inh (ZAK) | %Inh (ZAP70) | %Inh (p38-alpha)
1 | Cl.Cn1ccc(-c2cccc(Nc3ccnc4cc(-c5nccs5)ccc34)c2)n1 [GW525701] | 66% | 0% | 10% | 0% | 21% | 17% | 41% | 0% | 74% | 9%
2 | Cl.c1ccc(Cn2ccc3cc(Nc4ncnc5ccccc45)ccc32)cc1 [GW275568] | 6% | 18% | 0% | 0% | 15% | 7% | 4% | 6% | 1% | 2%
3 | CCc1nc(-c2cccc(N(C)S(=O)(=O)c3ccccc3)c2)c(-c2ccnc(Nc3ccc(N4CCN(C(C)=O)CC4)nc3)n2)s1 [GSK1645895] | 0% | 5% | 18% | 11% | 33% | 26% | 29% | 83% | 0% | 60%
4 | Nc1nccc2scc(-c3ccc4c(c3)CCN4C(=O)Cc3cc(F)ccc3F)c12 [GSK2587663] | 5% | 26% | 0% | 20% | 10% | 11% | 32% | 9% | 0% | 0%
5 | Cc1cc(N2CCC(NS(=O)(=O)c3ccc(F)cc3)CC2)nc(Nc2cccc(C#N)c2)n1.O=C(O)C(F)(F)F [GSK1653537] | 0% | 2% | 1% | 29% | 0% | 22% | 0% | 0% | 0% | 0%
6 | Fc1cccc(COc2ccc(Nc3ncnc4cc[nH]c34)cc2Cl)c1 | 28% | 26% | 0% | 9% | 20% | 0% | 18% | 0% | 0% | 0%
7 | COc1ccc(-c2oc3ncnc(N)c3c2-c2ccc(OC)cc2)cc1 [SB-589132] | 55% | 19% | 12% | 21% | 44% | 6% | 57% | 9% | 0% | 7%
8 | Cn1ccc2ncnc(Nc3ccc(Oc4cccc(Cl)c4)c(Cl)c3)c21 | 34% | 0% | 14% | 17% | 0% | 0% | 11% | 30% | 0% | 17%
9 | Fc1ccc(-c2ncn(CCCNCc3ccccc3)c2-c2ccncc2)cc1 | 0% | 17% | 0% | 7% | 17% | 0% | 9% | 10% | 11% | 77%
10 | Nc1nc(-c2ccc3c(N)n[nH]c3c2)cc(N2CCCCC2)n1 [GSK2228768] | 0% | 0% | 0% | 0% | 0% | 1% | 0% | 0% | 0% | 0%
11 | CC(C)(C)c1ccc(-n2cnc3c(N)ncnc32)cc1 [SKF-97263] | 0% | 0% | 11% | 11% | 6% | 0% | 15% | 10% | 0% | 0%
12 | Clc1ccc(-c2cc(-c3c[nH]nc3-c3ccccn3)ccn2)cc1 [GW681251] | 0% | 0% | 0% | 0% | 0% | 0% | 0% | 14% | 47% | 45%
13 | FC(F)(F)c1ccc(-c2nn3ncccc3c2-c2ccnc(Nc3cccc(C(F)(F)F)c3)n2)cc1 [GW828205] | 0% | 0% | 0% | 0% | 0% | 0% | 0% | 0% | 42% | 0%
14 | CSc1ccc(NC2=C(c3ccccc3Cl)C(=O)NC2=O)cc1 [SB-342411] | 0% | 12% | 0% | 9% | 9% | 60% | 0% | 20% | 0% | 0%
15 | COc1ccc(Nc2nccc(N3CCC(NC(=O)Nc4ccc5c(c4)OCO5)C3)n2)cc1 (stereo not drawn) [GSK1379745] | 24% | 3% | 15% | 16% | 0% | 0% | 7% | 0% | 0% | 12%
16 | Cl.c1ccc(Cn2ncc3cc(Nc4ncnc5ccccc45)ccc32)cc1 [GW273749] | 0% | 6% | 0% | 0% | 16% | 17% | 30% | 0% | 0% | 10%
17 | C[C@@H]1CCN(C(=O)CO)C[C@@H]1N(C)c1ncnc2[nH]ccc12 | 0% | 19% | 0% | 0% | 0% | 0% | 7% | 7% | 0% | 5%
18 | O=C(Nc1ccccc1F)NC1CCN(c2ccnc(Nc3ccc(F)cc3)n2)C1 (stereo not drawn) [GSK1379722] | 28% | 0% | 6% | 21% | 14% | 2% | 28% | 0% | 0% | 6%
19 | Nc1nc(-c2ccccn2)c(-c2ccnc3ccccc23)s1 [GW548057] | 88% | 0% | 7% | 0% | 13% | 14% | 4% | 0% | 4% | 54%
20 | O=C(Nc1n[nH]c2nc(-c3ccco3)c(Br)cc12)c1ccc(CN2CCCC2)cc1.O=C(O)[C@H](O)[C@@H](O)C(=O)O [SB-742352] | 0% | 0% | 0% | 0% | 1% | 0% | 49% | 29% | 0% | 0%
21 | Cn1ccc2ncnc(Oc3ccc(NC(=O)Nc4cccnc4)c(Cl)c3)c21 | 0% | 0% | 13% | 7% | 0% | 0% | 0% | 3% | 0% | 14%
